Laboratory results taken from PubChem BioAssay (NCI).
Where “and” joins values, the source holds several entries; their conditions need not be identical. Identical values can stand only once. The panel holds about 79,000 compounds, 15% with a hit somewhere; the sample as a whole holds those more often. Calls of active or inactive are those of the source. No stated cut-off is given here; in the data, active means growth inhibition above about 70%; inactive means the rest.

Experiments:
[1] = NCI Yeast Anticancer Drug Screen. Data for the rad50 strain (AID 155);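 further: 0% = growth of vehicle-only cultures of the same strain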; details: S. cerevisiae rad50 strain growth inhibition, stronger effect = higher value; at 50.0 µM unless noted
In short: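 Relative growth inhibition (compound vs vehicle) was measured in yeast with a defined repair-gene alteration.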

[2] = NCI Yeast Anticancer Drug Screen. Data for the mec2-1 strain (AID 157); details: S. cerevisiae mec2-1 strain, stronger effect = higher value; at 50.0 µM unless noted
In short: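 Mutant yeast (mec2-1) grown with compound; growth inhibition relative to vehicle control reported.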

[3] = NCI Yeast Anticancer Drug Screen. Data for the sgs1 mgt1 strain (AID 161);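 further: 0% = growth of cultures given vehicle only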; details: S. cerevisiae sgs1 mgt1 strain, stronger effect = higher value; at 50.0 µM unless noted
In short: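 Percent growth inhibition was derived by comparing compound-exposed mutant yeast with vehicle-exposed cultures. The strain carries alterations in DNA damage repair.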

[4] = NCI Yeast Anticancer Drug Screen. Data for the cln2 rad14 strain (AID 165);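 further: 0% = growth equal to vehicle treated cultures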; details: S. cerevisiae cln2 rad14 strain, stronger effect = higher value; at 50.0 µM unless noted
In short: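 Readout is yeast growth inhibition versus vehicle-treated controls, using a strain with cln2 and rad14 alterations exposed to compound.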

[5] = NCI Yeast Anticancer Drug Screen. Data for the bub3 strain (AID 167); details: S. cerevisiae bub3 mutant strain, stronger effect = higher value; at 50.0 µM unless noted
In short: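 Screening used yeast with an engineered genetic alteration affecting cell cycle control. Compound-exposed cultures were compared with vehicle cultures, and reduced growth was taken as inhibition.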

[6] = NCI Yeast Anticancer Drug Screen. Data for the mlh1 rad18 strain (AID 175); details: S. cerevisiae mlh1 rad18 strain growth inhibition, stronger effect = higher value; at 50.0 µM unless noted
In short: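 Genetically defined yeast (DNA repair-deficient) exposed to compounds; growth inhibition determined relative to vehicle.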

Measured: growth inhibition

CC(C)(C)c1cc2c(O)c3cccc4c(=O)c5cccc6c5-c(c34)c2c(c1)c6=O
inactive: [1] 33.9% | [2] 15.1% | [3] -26.8% | [4] 7.2% | [5] 4.8%

CCCCCCCNC(=O)C(C)Br (stereo unspecified)
inactive: [1] 17.6% | [2] 26.6% | [3] 16.6% | [4] -41.9% | [5] 19.7%

C=C1C(=O)OC2/C=C(\COC(C)=O)CCC(OC(C)=O)C3=CC(OC3=O)C12 (stereo unspecified)
inactive: [1] -0.4% | [2] 10.4% | [3] -22.2% | [4] -6.5% | [5] -30.1%

COC(OC)C(C)=O
inactive: [1] -13.1% | [2] -19.8% | [3] -18.9% | [4] -16.9% | [5] -15.5% | [6] 5.35%

CC(=O)O/N=C(\C(c1ccccc1)c1ccccc1)C1c2ccccc2-c2ccccc21
inactive: [5] 64.8%
active: [1] 91.3% | [2] 88.7% | [3] 96.9% | [4] 91.2%

C/C(=N\NC(=S)N1CCN(c2ccccn2)CC1)c1cccc(C)n1
active: [1] 90.3% | [2] 92.7% | [3] 91.8% | [4] 91.3% | [5] 89.5%

CCOC(=O)/C(C#N)=C/c1ccccc1Cl
inactive: [1] 12.1% | [2] -6.3% | [3] -30.6% | [4] 16.1% | [5] -20.1%

CNCc1cc(Br)cc(Br)c1O
inactive: [1] 6.9% | [2] -6.2% | [3] 15.4% | [4] -43.1% | [5] 1.45%

COc1c(OC(C)=O)c(OC(C)=O)cc2c1-c1ccc(SC)c(=O)cc1C(NC(C)=O)CC2 (stereo unspecified)
inactive: [1] 23.2% | [2] 3.5% | [3] -28.8% | [4] -24.6% | [5] -33.8%

C/C(=N\NC(=S)N1CCCCCC1)c1nccnc1C
active: [1] 85.7% | [2] 90.5% | [3] 89.7% | [4] 86.5% | [5] 87.4%

O=C(O)c1cccc(OCCO)c1
inactive: [1] -10% | [2] -11.2% | [3] -35.8% | [4] -26.4% | [5] -17.9%

CCCCCCC(/C=N/NC(=O)CCCCCCCCC(=O)N/N=C/C(=C/c1ccccc1)CCCCCC)=C\c1ccccc1
inactive: [1] 11.4% | [2] 1.85% | [3] -5.95% | [4] -5.05% | [5] -1.45%

CCOC(=O)NC(=O)c1cn(CCSCCOC(=O)NCCCCCCNC(=O)OCCSCCn2cc(C(=O)NC(=O)OCC)c(=O)n(C)c2=O)c(=O)n(C)c1=O
inactive: [1] -26% | [2] -10.6% | [3] -29.7% | [4] 7.9% | [5] -0.35%

Cc1cccc(/C=N/NC(=S)NC(C)(C)C)n1
inactive: [1] -17.4% | [2] -32.4% | [3] -4.45% | [4] 0.1% | [5] 15.8% | [6] -27.1%

NC(N)=N/N=C(/CC1OC(=O)c2ccccc21)c1ccc2ccccc2c1 (stereo unspecified)
inactive: [1] -3.2% | [2] -12.4% | [3] -2.65% | [4] 6.5% | [5] -16.1% | [6] -11.9%

Nc1nc(Cl)c(C=O)c(NCC2(CO)CC(CCc3ccccc3)C2)n1 (stereo unspecified)
inactive: [1] 15.4% | [2] 9.95% | [3] -32.8% | [4] -2.2% | [5] -22%

CN(C)CCCNC(=O)N/N=C/c1ccccc1
inactive: [1] 13.9% | [2] -13.8% | [3] -13.8% | [4] -6.3% | [5] -39.7% | [6] -21.1%

CC[N+](CC)(CC)CCOC(=O)c1cc(OC)c(OC)c(OC)c1
inactive: [1] -16.4% | [2] -20.4% | [3] -2.35% | [4] 15.4% | [5] 4.1%

Cc1nc2c(n1-c1ccc(Br)cc1)C(=O)c1ccccc1C2=O
inactive: [1] 33.9% | [2] -17.9% | [3] -4.4% | [4] 12.3% | [5] -30.2%

CC(=O)Cc1cc(-c2cc(CC(C)=O)nc(N)n2)nc(N)n1
inactive: [1] 1.85% | [2] 13.3% | [3] 12.7% | [4] 15.2% | [5] 1%

CC(C)N(CCO)CC(O)Cn1cnc2ncnc(N)c21 (stereo unspecified)
inactive: [1] 2.15% | [2] -10.8% | [3] -24.9% | [4] 6.7% | [5] -28.4%

CCOC(=O)C(CCc1ccccc1[N+](=O)[O-])(CCc1ccccc1[N+](=O)[O-])C(=O)OCC
inactive: [1] 12.3% | [2] -0.7% | [3] 6.35% | [4] -9% | [5] 10.7% | [6] 37.7%

C[Si](C)(C)OC1CC(=O)OC1n1cc(F)c(=O)[nH]c1=O (stereo unspecified)
active: [2] 81.6% | [3] 75.8%
inactive: [1] 56.8% | [4] -1.15% | [5] 21.8%

COc1cccc2c1C(=O)c1c(O)c3c(c(O)c1C2=O)C[C@@](O)(C(=O)CO)CC3OC1CC(O)C(O)C(C)O1 (stereo partly specified)
inactive: [2] 52.8% | [3] 33.2% | [4] 28.8% | [5] 63.2%
active: [1] 72%

CC1=C/C(O)CC(=O)Cc2nc(co2)C(=O)N2CCC=C2C(=O)OC(C(C)C)C(C)/C=C\C(=O)NC/C=C\1 (stereo unspecified)
inactive: [1] 39.5% and -2.6% | [2] -11.6% and 18.7% | [3] 22.7% and 0.6% | [4] 13.9% and 5.6% | [5] 37.5% and -3% | [6] 35.2% and 2.2%
